Data from ChEMBL document CHEMBL4513216, “Probing the Open Global Health Chemical Diversity Library for Multistage-Active Starting Points for Next-Generation Antimalarials” (ACS Infect Dis, 2020).
In all, about 65,000 compounds went through this assay and about 2,100 (3.2%) showed an effect of 50% or more. The median lay at about -52%. What follows is part of a selection rich in strong results, with near analogues and random picks from the rest.

system: Plasmodium falciparum; assay: Screen against P. falciparum Asexual Blood Stage (ABS), at 5uM; assay type: functional, Dd2; conditions: tested at 5 uM

SMILES | INHIBITION
Cc1occc1C(=O)N1CCC2(CCC2NC(=O)c2ccn(C)c2)CC1 (stereo not drawn) | -23.1%
CC1CCN(S(=O)(=O)c2cccn(CC(=O)NC(C)(C)C)c2=O)CC1 | -129%
COc1ccc2c(c1)OCC(CNC1CCc3nc(C)nn3C1)=C2 (stereo not drawn) | -98%
NC(=O)N1CCC2(CC1)CN(c1ccsc1)C(=O)CO2 | -60.1%
Cn1cnc2c1CCN(Cc1csc(-c3ccccc3)n1)C2 | -10.7%
CC(=O)c1c(C)nn(CC(=O)Nc2ccc(Br)cc2)c1C | 66.7%
O=C(Cc1ccsc1)N1CCC(c2noc(-c3cccnc3)n2)CC1 | -53.4%
CSCC(CCO)NC(=O)Nc1cc(F)ccc1C (stereo not drawn) | -130%
CN(CC1CCCCC1)C(=O)c1ccc(-n2ncc(C#N)c2N)cc1 | -48.5%
CCCOc1ncccc1CNc1nnc(C)c(C)c1C#N | -121%
Cc1nn(C)c(N2CCOCC2)c1CNC1CCc2ccccc21 (stereo not drawn) | 45.3%
CC(C)[C@H]1CN(C2Cc3ccccc3C2)C[C@@H]1NS(C)(=O)=O | 34.6%
CN1CCN(Cc2ccccc2CNC(=O)c2ccc(Br)cc2)CC1 | 46.2%
COc1nccnc1-c1cc(NC2CCCC2)nc2[nH]ccc12 | 18.8%
CN(CC1CCN(CCO)CC1)CC(O)c1ccc(F)cc1F (stereo not drawn) | 56.7%
COc1ccc(C(=O)N2C[C@@H](c3ccccc3)[C@@H]3NCCCC[C@@H]32)cc1 | -70.2%
CC(C)Cc1noc(CN2CCN(CCO)CC2)n1 | 0.0946%
CCC1=NC(SCC(=O)c2ccccc2)c2cc(CC)sc2N1 (stereo not drawn) | -23.2%
Cc1nonc1CN(C)c1nc(-c2cccnc2)nc2c1CCNC2 | 69.5%
CN(CC(F)(F)F)C(=O)CNC(=O)N1CCCC(N(C)C)C1 (stereo not drawn) | -126%
O=C(NCC1CC1)[C@@H]1CCO[C@@H]2CCN(Cc3ccc(F)cc3)C[C@H]21 | 22.5%
CNC(=O)c1nc(CN2CCOC(C(F)(F)F)C2)no1 (stereo not drawn) | -43.7%

SMILES | INHIBITION
Cc1cc(N2CCC(N(C)C(=O)c3ccc(C#N)cc3)CC2)nc(C)n1 | -6.47%
COCC(=O)N1CCCn2c(CN3CCCC3)nnc2C1 | -108%
Cc1ncc(CN2CCOCC2)c2cc(C(=O)c3ccc(Br)cc3)oc12 | -2.54%
CCCS(=O)(=O)N1CCC(NC(=O)c2cc3ccccc3s2)CC1 | 7.92%
COc1cc(OC)cc(C(=O)Nc2ncnc3c2CCC3)c1 | -80.8%
CCc1ccc(CN2Cc3nccn3CC(CN3CCOCC3)C2)o1 (stereo not drawn) | -23.9%
COc1nc2ccn(CCNc3cc(C)ccn3)c(=O)c2cc1C#N | 51.7%
CN(C)CC1CN(Cc2nc(-c3cccnc3)no2)CCO1 (stereo not drawn) | -51.1%
CCn1cc2c(n1)CN(Cc1ccc(F)cc1)CC2COCC1CC1 (stereo not drawn) | -38.3%
CNCC(=O)N1CCCC(c2nccnc2Oc2cccc(F)c2)C1 (stereo not drawn) | 55.4%
O=C(c1cc(-c2ccn(CC3CC3)n2)n2ccccc12)N1CCOCC1 | 69.5%
Cc1cc(Nc2cnccn2)cc(C2CCCNC2)n1 (stereo not drawn) | -27.1%
CC(C)(C)n1ncc2c1CCCC2NCc1cccc2c1OCO2 (stereo not drawn) | 56.8%
O=C1OCCN1Cc1ncnn1Cc1c(F)cccc1Cl | -76.9%
Cc1ccccc1C(C(=O)NCCSC(F)(F)F)N(C)C (stereo not drawn) | 46.1%
CCOc1ccc(CSC(C)c2nc(C)no2)nc1 (stereo not drawn) | -173%
N#Cc1ccccc1CN1C[C@@H]2CC[C@H]1CN(C(=O)c1cccnc1)C2 | -15.6%
Cc1cnccc1NCCNC1CCSCC1 | -40.9%
CC(=O)N1CCCC1c1cccc(NCc2ccccc2F)n1 (stereo not drawn) | -133%
Cn1cc(CN2C[C@H](N3CCOCC3)[C@@H]3OCCC[C@@H]32)cn1 | -93.3%
Cc1nc(COC(=O)c2cccc3c2OCCO3)no1 | -17%
c1cc(CN2CCC3(CCOCC3COCC3CC3)CC2)co1 (stereo not drawn) | 14.4%

SMILES | INHIBITION
Oc1cc(CCC2CCCCN2)cc(-c2ccncc2)c1 (stereo not drawn) | 67.5%
Cc1cnc(NCc2csc(C(C)C)n2)nc1-c1cnn(C)c1 | -52.9%
COc1ccc(F)cc1S(=O)(=O)NCC(c1cccn1C)N(C)C (stereo not drawn) | -7.7%
COCCN(C)Cc1nc(-c2cccc(F)c2F)oc1C | -36.7%
N#Cc1cc(Cl)ccc1N1CCN(C(=O)C2CCC2)CC1 | -75.4%
CNC(=O)COC1COC2(CCN(Cc3ccncc3F)CC2)C1 (stereo not drawn) | -146%
OCCCNc1nc(O)c2c(n1)-c1ccccc1CC21CCCCC1 | 4.32%
CCCc1nc2c(c(C)c(C)n2Cc2ccncc2)c(N)c1CC | 60.3%
COc1cccc(CNC2CCSC2)c1OC (stereo not drawn) | -18.4%
COc1ccc(C(C)NCc2c[nH]nc2C)cc1Br (stereo not drawn) | 20.5%
CC(=O)NC1CCCN(Cc2ccn(C)c(=O)c2)C1 (stereo not drawn) | -10.7%
O=C(c1n[nH]c(=O)c2ccccc12)N1CCC(O)(CN2CCOCC2)C1 (stereo not drawn) | -74.2%
CC(C)c1nnc2n1CCN(Cc1ncc(-c3ccccc3)o1)C2 | 62%
CCCN(CCC)c1ncc(S(=O)(=O)c2ccc(C)cc2)c(N)n1 | 14.8%
Cc1cccc(COC[C@@]23CCC[C@@H]2CN(S(=O)(=O)N(C)C)C3)n1 | -12.3%
CCCS(=O)(=O)N1C[C@@H]2CN(Cc3cnn(C)c3)CCO[C@@H]2C1 | -67.3%
COCc1ccccc1NCc1csc(NC(C)=O)n1 | -51.9%
CC1(c2ccccc2)CCCN(Cc2nnc(-c3cccnc3)o2)C1 (stereo not drawn) | -119%
CC1=Nc2c(c(=O)[nH]n2C(C)C)C(c2ccc3nccnc3c2)S1 (stereo not drawn) | -82.6%
O=C(CCn1cccn1)N1CCN(CC(F)F)CC1 | -177%
COCCNC(=O)c1sccc1N(C)S(=O)(=O)c1ccc(Cl)cc1 | -88.8%
CC(C)n1c2ccccc2c2c1cc(C(=O)NCCO)n2C(=O)N(C)C | -69.4%

SMILES | INHIBITION
CN(C)[C@@H]1CN(Cc2ccccn2)C[C@H]1c1cn(C)c2ccccc12 | 52.6%
CC(C)N(C)Cc1cncc2c1CCN(C(=O)c1ccccc1F)C2 | -44.1%
COc1ccc(-c2cn(CCn3c(C)cc(C)nc3=O)nn2)cn1 | -102%
CCN(CC)C(=O)C1CCN(c2ccc(Cl)cc2C#N)CC1 | -147%
Cc1[nH]c(=O)[nH]c(=O)c1CN1CCCC(CCc2c(F)cccc2F)C1 (stereo not drawn) | -44.3%
O=C(NCCCNc1ccc(C(F)(F)F)cn1)c1ccc(F)cc1Br | -29.4%
N[C@@H](C(=O)N1CCN(c2ccccc2Cl)C(=O)C1)c1ccccc1 | -17.6%
CN(C)CC1(O)CCN(S(=O)(=O)c2cccc(F)c2)C1 (stereo not drawn) | 66.7%
CC(C)n1ccnc1CN1CCCN(C(=O)c2cc(Cl)c[nH]2)CC1 | 39%
CCN1C[C@H]2[C@@H](C1)N(S(=O)(=O)c1ccccc1)CC[C@H]2OC | 62.8%
COc1c(C)cnc(CN2CCC(N(C)C(=O)C(C)OC)CC2)c1C (stereo not drawn) | -7.99%
Cc1noc(CS(=O)(=O)C(C)C(=O)N(C)c2ccccc2)n1 (stereo not drawn) | -10%
Cn1cc(NC(=O)N2CCC2c2ccccc2)ccc1=O (stereo not drawn) | 54.8%
Fc1cccnc1Oc1cc(F)c(CN2CCCC2)c(Cl)c1 | -49.5%
Cn1nccc1C(=O)N1CC[C@]2(C[C@H](OCc3ccccn3)CO2)C1 | -58%
COc1ccc(CNCC2CCN(c3ccccc3OC)C2)cc1O (stereo not drawn) | 24.5%
Cc1ccc(OC2(C(=O)NC(C)Cc3ccncc3)CCNCC2)cc1 (stereo not drawn) | -39.1%
CC(C)CN1C(=O)CCC12CCC(NC(=O)NCc1cccnc1)CC2 (stereo not drawn) | -167%
Cc1ccnc(NC(=O)CCc2cnn(C)c2C)c1 | -26.3%
Cc1cnc2n(c1=O)CC(C(=O)NCc1ccccc1Cl)CS2 (stereo not drawn) | -88.7%
Cc1cnn(CCNCc2c(C)nn(Cc3ccccc3)c2C)c1 | 34.2%
O=C(NCc1cnn2cccnc12)c1cccc(CC2CCNCC2)c1 | 66.1%

SMILES | INHIBITION
O=C(C(CNCc1ccccn1)c1ccccc1)N1CCOCC1 (stereo not drawn) | -29.2%
COc1cccc(O)c1CN1CCCC(Nc2cccc(F)c2)C1 (stereo not drawn) | 51.3%
CCNC(=O)C1(Cc2ccc(-c3ccccc3)cc2)CCCNC1 (stereo not drawn) | 27.7%
CC(C)c1ccc(-n2nnc(C(=O)O)c2-c2ccccn2)cc1 | -101%
Cc1ccc(C(=O)N2CCCN(Cc3cccs3)CC2)n1C | 55.6%
O=C(c1ccc(S(=O)(=O)NCCc2ccncc2)cc1)N1CCCC1 | -36.5%
N#CCCN(C(=O)CN1CCCC1c1ccsc1)c1ccccc1 (stereo not drawn) | 1.81%
Clc1ccc(CN2CCCC(Cn3cncn3)C2)c2ncccc12 (stereo not drawn) | 64.6%
COCc1cn([C@@H]2c3ccccc3C3(CCNCC3)[C@H]2O)nn1 | -24.9%
CCOCC1CN(C(=O)c2cccs2)Cc2cnn(CC3CC3)c21 (stereo not drawn) | 18.5%
NCCn1nc(C2CCN(C(=O)CC3CCCCC3)C2)c2nccnc21 (stereo not drawn) | -16.3%
CC(C)[C@H]1CN(C2Cc3ccccc3C2)C[C@@H]1NS(=O)(=O)N(C)C | 61.6%
O=C(c1cscn1)N1CCC2(CCN(S(=O)(=O)c3ccccc3)C2)C1 (stereo not drawn) | -20.8%
O=C(O)c1nnn(-c2cccc(C(F)(F)F)c2)c1-c1ccncc1 | -16.4%
CC(C)(C)NS(=O)(=O)c1ccccc1CNCc1ccccc1 | 43.3%
CSc1ccc(C(C(=O)O)N2CCC(CO)CC2)cc1 (stereo not drawn) | -79.3%
Cc1ccc(CNC(=O)c2cc(Cn3ccnc3C(C)C)[nH]n2)o1 | -76.4%
Cc1nc(Oc2ccccc2Cl)sc1C(=O)O | -103%
CC(NC1CCN(CCS(C)(=O)=O)CC1)c1ccc(Cl)cc1 (stereo not drawn) | 58.2%
Cc1cccc(CN2CCCC2c2cncc(Nc3nncs3)n2)c1 (stereo not drawn) | 52.5%
